# Measurements taken from PubChem BioAssay (Tox21).
# Results filed as inconclusive are left out. A call without a number means that no potency is given here. The source made the active and inactive calls. Unless noted, calls follow the shape of the dose curve; as a rule, active = well fitted curve in the direction sought with a large enough effect in the repeat runs; inconclusive = weak or mixed curves; inactive = no such curve, though single readings can be large; an effect the other way counts as inactive or inconclusive.
# Key:
# [1] = qHTS assay to identify aromatase inhibitors - cell viability counter screen (AID 743084);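 also: cells stimulated with testosterone during compound exposure; nearly all actives have a fitted effect of over 55% in size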; also: potency is read from the fitted curve at half-maximal effect
# [2] = biological target: Aryl hydrocarbon receptor (Homo sapiens) (UniProt P35869); experiment: qHTS assay to identify small molecule that activate the aryl hydrocarbon receptor (AhR) signaling pathway (AID 743085); also: nearly all actives have a fitted effect of over 15% in size; also: potency is read from the fitted curve at half-maximal effect;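 as to activation: HG2L7.5c1 human HepG2 liver cells with stably integrated DRE-driven firefly reporter; series mostly up to about 70 µM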
# How it was run: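 AhR agonist activity is inferred from enhanced light output of a DRE-controlled firefly luciferase reporter in HepG2 cells, measured with ONE-Glo following 24 h treatment at 37C.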
# [3] = biological target: Peroxisome proliferator-activated receptor gamma (Homo sapiens) (UniProt P37231); experiment: qHTS assay to identify small molecule agonists of the peroxisome proliferator-activated receptor gamma (PPARg) signaling pathway (AID 743094; active = well fitted activation curve with a large enough effect in the signal ratio in the repeat runs, not every such curve was filed as active; the % refers to the signal ratio)
# How it was run: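 Cells from the PPARg UAS-bla HEK293H line are plated and incubated 5 h at 37C. Compounds in DMSO are pinned in and left 17 h at 37C. LiveBLAzer B/G substrate is then added for 1 h at room temperature before fluorescence is measured.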
# [4] = biological target: Peroxisome proliferator-activated receptor gamma (Homo sapiens) (UniProt P37231); experiment: qHTS assay to identify small molecule antagonists of the peroxisome proliferator-activated receptor gamma (PPARg) signaling pathway (AID 743191; calls by dose curve; also: series mostly up to about 63 µM; nearly all actives have a fitted effect of over 30% in size)
# How it was run: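 GeneBLAzer PPARg UAS-bla HEK293H cells carrying a UAS-driven beta-lactamase reporter were plated at 3000 cells/well, preincubated 5 h at 37C, then given compound for 17 h at 37C; LiveBLAzer B/G FRET substrate was read after 1 h at room temperature.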
# [5] = qHTS assay to identify small molecule antagonists of the peroxisome proliferator-activated receptor gamma (PPARg) signaling pathway - cell viability counter screen (AID 743194); also: nearly all actives have a fitted effect of over 55% in size
# How it was run: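 PPARg-UAS-bla HEK293H cells were plated, rested 5 h at 37 C, then treated with compounds plus rosiglitazone (50 nM final) for 17 h at 37 C; viability was then read by CellTiter-Glo luminescence after 30 min at room temperature.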
# [6] = qHTS assay for small molecule agonists of the antioxidant response element (ARE) signaling pathway - cell viability counter screen (AID 743203; calls by dose curve; also: nearly all actives have a fitted effect of over 55% in size)
# How it was run: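 Cytotoxicity was tested in parallel with the ARE reporter screen. ARE-bla HepG2 cells were exposed to compounds for 16 hrs, and viability was taken from CellTiter-Glo luminescence.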
# [7] = qHTS assay for small molecule activators of the heat shock response signaling pathway - cell viability counter screen (AID 743209); also: nearly all actives have a fitted effect of over 50% in size
# How it was run: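 Cytotoxicity counter screen run in parallel with the HSE beta-lactamase reporter, using the same wells. HeLa HSE-bla cells received compound for 5 h at 37 C; ATP-based CellTiter-Glo luminescence was measured after 30 min at room temperature.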
# [8] = qHTS assay for small molecule activators of the heat shock response signaling pathway (AID 743210; active = well fitted activation curve with a large enough effect in the signal ratio in the repeat runs, with a control signal flat, not every such curve was filed as active; the % refers to the signal ratio;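 also: HeLa cells with beta-lactamase reporter driven by heat shock elements; series mostly up to about 63 µM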)
# How it was run: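 Activation of heat shock element-controlled beta-lactamase expression is measured in HeLa cells by LiveBLAzer FRET fluorescence, with compound exposure lasting 5 h at 37 C and substrate loading 2.5 h at room temperature.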
# [9] = qHTS assay to identify small molecule agonists of the peroxisome proliferator-activated receptor delta (PPARd) signaling pathway - cell viability counter screen (AID 743211); also: nearly all actives have a fitted effect of over 55% in size
# How it was run: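 qHTS cell viability: PPARd-bla HEK293H; 17 h cpd, 37C; CellTiter-Glo, luminescence at 30 min RT.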
# [10] = biological target: Peroxisome proliferator-activated receptor delta (Homo sapiens) (UniProt Q03181); experiment: qHTS assay to identify small molecule agonists of the peroxisome proliferator-activated receptor delta (PPARd) signaling pathway (AID 743212; calls by dose curve)
# How it was run: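 Cells expressing a UAS-driven beta-lactamase reporter (PPARd-bla HEK293H) were given test compounds after a 5 h settle and kept at 37 C. Reporter activity was then measured as FRET fluorescence using LiveBLAzer B/G substrate.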
# [11] = qHTS assay to identify small molecule antagonists of the peroxisome proliferator-activated receptor delta (PPARd) signaling pathway - cell viability counter screen (AID 743213); also: nearly all actives have a fitted effect of over 50% in size
# How it was run: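 PPARd-bla HEK293H cells (3000/well) got compound plus 300 nM L165041 agonist for 17 h at 37 C. Viability in the same wells came from CellTiter-Glo luminescence after 30 min at room temperature.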
# [12] = qHTS assay to identify small molecule agonists of the farnesoid-X-receptor (FXR) signaling pathway - cell viability counter screen (AID 743218); also: nearly all actives have a fitted effect of over 45% in size
# How it was run: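 Cells were seeded, left 5 h at 37 C and 5% CO2, then dosed with compound in DMSO for 16 h. After the beta-lactamase FRET read, CellTiter-Glo was added and luminescence measured 30 min later.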
# [13] = qHTS assay to identify small molecule antagonists of the farnesoid-X-receptor (FXR) signaling pathway - cell viability counter screen (AID 743221; active = well fitted cell-killing curve with a large enough effect in the repeat runs, not every such curve was filed as active; also: nearly all actives have a fitted effect of over 50% in size)
# How it was run: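 After a 5 h settling period, FXR-bla HEK 293T cells receive compound and chenodeoxycholic acid (50 uM final) and incubate 16 h at 37 C; CellTiter-Glo luminescence, read after 30 min at room temperature, reports cell viability.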
# [14] = biological target: Vitamin D3 receptor (Homo sapiens) (UniProt P11473); experiment: qHTS assay to identify small molecule agonists of the vitamin D receptor (VDR) signaling pathway (AID 743222; calls by dose curve)
# How it was run: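 Cells carrying a VDR-driven beta-lactamase reporter are seeded at 2,000 per well and rested 4 h. Compounds in DMSO are added for 16 h at 37C, and FRET substrate fluorescence is measured after 2 h at room temperature.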
# [15] = biological target: Vitamin D3 receptor (Homo sapiens) (UniProt P11473); experiment: qHTS assay to identify small molecule antagonists of the vitamin D receptor (VDR) signaling pathway (AID 743223; active = well fitted inhibition curve with a large enough effect in the signal ratio in the repeat runs, not every such curve was filed as active; the % refers to the signal ratio)
# How it was run: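 Reporter line VDR-bla; stimulus 1alpha,25-(OH)2 vitamin D3, 3 nM final; compound co-addition, 16 h 37C/5% CO2; LiveBLAzer B/G substrate 2 h RT; fluorescence intensity.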
# [16] = biological target: Peroxisome proliferator-activated receptor delta (Homo sapiens) (UniProt Q03181); experiment: qHTS assay to identify small molecule antagonists of the peroxisome proliferator-activated receptor delta (PPARd) signaling pathway (AID 743215; active = well fitted inhibition curve with a large enough effect in the signal ratio in the repeat runs, not every such curve was filed as active; the % refers to the signal ratio;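 also: cells stimulated with agonist L165041 at 300 nM final during compound exposure; series mostly up to about 62 µM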)
# How it was run: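 Cells: HEK293H with a UAS-driven beta-lactamase reporter responsive to PPARd. Compounds were co-added with L165041 (300 nM, final) and incubated 17 h at 37 C before a 2 h room-temperature FRET substrate step and fluorescence reading.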
# [17] = biological target: Bile acid receptor (Homo sapiens) (UniProt Q96RI1); experiment: qHTS assay to identify small molecule antagonists of the farnesoid-X-receptor (FXR) signaling pathway (AID 743217; active = well fitted inhibition curve with a large enough effect in the signal ratio in the repeat runs, not every such curve was filed as active; the % refers to the signal ratio)
# How it was run: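 Cells carrying a UAS-driven beta-lactamase reporter (GeneBLAzer FXR-UAS-bla HEK 293T) were plated and rested 5 h at 37 °C. Compounds in DMSO were added alongside chenodeoxycholic acid agonist at 50 uM final and left 16 h at 37 °C before FRET substrate readout.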
# [18] = qHTS assay to identify small molecule that activate the aryl hydrocarbon receptor (AhR) signaling pathway - cell viability counter screen (AID 743086);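 also: HepG2 liver cells carrying the AhR DRE luciferase reporter; series mostly up to about 70 µM; nearly all actives have a fitted effect of over 45% in size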
# How it was run: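 HepG2-AhR-luc (HG2L7.5c1) cells, 4000/well, were preincubated 5 h at 37C, exposed to compound in qHTS format for 24 hr at 37C, then given CellTiter-Fluor for 30 min; viability was read as fluorescence in the reporter wells.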
# [19] = qHTS assay for small molecule agonists of the antioxidant response element (ARE) signaling pathway (AID 743202; active = well fitted activation curve with a large enough effect in the signal ratio in the repeat runs, not every such curve was filed as active; the % refers to the signal ratio)
# How it was run: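 Steps: seed ARE-bla HepG2 cells (2,000/well); incubate 5 h at 37 C; add compounds by pin tool; incubate 16 h at 37 C; add FRET substrate; read fluorescence after 2 h at RT.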
# [20] = biological target: Bile acid receptor (Homo sapiens) (UniProt Q96RI1); experiment: qHTS assay to identify small molecule agonists of the farnesoid-X-receptor (FXR) signaling pathway (AID 743220; active = well fitted activation curve with a large enough effect in the signal ratio in the repeat runs, not every such curve was filed as active; the % refers to the signal ratio)
# How it was run: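 FXR-UAS-bla HEK 293T cells carrying a UAS-driven beta-lactamase reporter were plated for 5 h at 37C/5% CO2, then exposed to DMSO-dissolved Tox21 10K compounds for 16 h at 37C. A LiveBLAzer B/G FRET substrate was loaded for 2 h at room temperature before fluorescence reading.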
# Chain of Peroxisome proliferator-activated receptor delta (Homo sapiens) (Q03181 whole entry, looked up): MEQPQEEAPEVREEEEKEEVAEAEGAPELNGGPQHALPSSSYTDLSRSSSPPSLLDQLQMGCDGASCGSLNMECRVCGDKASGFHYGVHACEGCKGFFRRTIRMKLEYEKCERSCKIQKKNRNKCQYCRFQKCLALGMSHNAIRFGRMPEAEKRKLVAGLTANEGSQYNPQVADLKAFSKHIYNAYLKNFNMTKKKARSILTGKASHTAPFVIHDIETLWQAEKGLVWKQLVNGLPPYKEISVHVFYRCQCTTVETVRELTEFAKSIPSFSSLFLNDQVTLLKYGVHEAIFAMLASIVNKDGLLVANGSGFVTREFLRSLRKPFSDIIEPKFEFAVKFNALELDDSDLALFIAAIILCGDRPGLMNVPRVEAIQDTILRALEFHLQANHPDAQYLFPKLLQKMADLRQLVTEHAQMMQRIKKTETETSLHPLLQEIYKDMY
# Chain of Vitamin D3 receptor (Homo sapiens) (P11473 whole entry, looked up): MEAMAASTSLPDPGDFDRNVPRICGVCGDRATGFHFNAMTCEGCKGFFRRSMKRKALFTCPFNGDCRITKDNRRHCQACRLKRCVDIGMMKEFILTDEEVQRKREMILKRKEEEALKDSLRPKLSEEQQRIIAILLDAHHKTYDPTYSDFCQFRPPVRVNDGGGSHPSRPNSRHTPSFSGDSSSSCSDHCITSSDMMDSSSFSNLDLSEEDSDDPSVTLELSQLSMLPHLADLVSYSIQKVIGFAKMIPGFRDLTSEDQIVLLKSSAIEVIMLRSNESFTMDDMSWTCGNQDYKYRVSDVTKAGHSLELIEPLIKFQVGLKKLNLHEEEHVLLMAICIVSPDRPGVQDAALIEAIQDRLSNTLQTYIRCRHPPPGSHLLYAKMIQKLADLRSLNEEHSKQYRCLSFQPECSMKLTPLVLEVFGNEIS
# Chain of Peroxisome proliferator-activated receptor gamma (Homo sapiens) (P37231 whole entry, looked up): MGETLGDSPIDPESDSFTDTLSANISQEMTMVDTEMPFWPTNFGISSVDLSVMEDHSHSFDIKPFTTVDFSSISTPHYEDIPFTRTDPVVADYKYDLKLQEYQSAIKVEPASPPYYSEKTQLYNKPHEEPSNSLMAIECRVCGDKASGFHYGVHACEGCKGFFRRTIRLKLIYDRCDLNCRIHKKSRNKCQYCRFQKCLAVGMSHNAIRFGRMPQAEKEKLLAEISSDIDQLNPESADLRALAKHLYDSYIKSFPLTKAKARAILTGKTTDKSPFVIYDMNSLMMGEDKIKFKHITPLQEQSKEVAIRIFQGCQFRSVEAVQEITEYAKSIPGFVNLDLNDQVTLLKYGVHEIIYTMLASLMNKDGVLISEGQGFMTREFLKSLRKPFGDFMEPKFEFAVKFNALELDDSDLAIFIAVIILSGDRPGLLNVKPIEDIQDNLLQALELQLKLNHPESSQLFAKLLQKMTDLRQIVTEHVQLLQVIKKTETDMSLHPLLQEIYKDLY
# Chain of Aryl hydrocarbon receptor (Homo sapiens) (P35869 whole entry, looked up): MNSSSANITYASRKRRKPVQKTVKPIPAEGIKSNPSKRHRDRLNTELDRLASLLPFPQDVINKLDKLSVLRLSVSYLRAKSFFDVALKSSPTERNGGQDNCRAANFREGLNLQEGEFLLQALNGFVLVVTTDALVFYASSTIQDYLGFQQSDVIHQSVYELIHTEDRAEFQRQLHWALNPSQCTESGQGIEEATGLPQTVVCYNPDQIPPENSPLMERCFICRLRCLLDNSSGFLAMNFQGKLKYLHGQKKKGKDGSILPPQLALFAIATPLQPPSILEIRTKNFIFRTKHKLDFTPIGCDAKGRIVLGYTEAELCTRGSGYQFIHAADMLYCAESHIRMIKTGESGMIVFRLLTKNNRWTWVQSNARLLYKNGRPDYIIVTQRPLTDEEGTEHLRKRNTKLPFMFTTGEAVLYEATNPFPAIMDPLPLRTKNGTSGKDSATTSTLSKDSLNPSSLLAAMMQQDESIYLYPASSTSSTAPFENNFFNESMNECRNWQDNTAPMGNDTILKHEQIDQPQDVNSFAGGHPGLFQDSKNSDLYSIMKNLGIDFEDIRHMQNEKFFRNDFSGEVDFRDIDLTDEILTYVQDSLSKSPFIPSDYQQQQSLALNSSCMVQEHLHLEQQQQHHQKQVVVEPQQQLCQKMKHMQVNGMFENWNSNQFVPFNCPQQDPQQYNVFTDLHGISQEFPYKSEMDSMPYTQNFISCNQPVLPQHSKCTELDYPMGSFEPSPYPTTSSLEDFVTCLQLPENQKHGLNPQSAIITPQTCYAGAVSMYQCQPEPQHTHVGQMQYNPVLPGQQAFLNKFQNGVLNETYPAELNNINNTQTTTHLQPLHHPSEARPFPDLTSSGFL
# Chain of Bile acid receptor (Homo sapiens) (Q96RI1 whole entry, looked up): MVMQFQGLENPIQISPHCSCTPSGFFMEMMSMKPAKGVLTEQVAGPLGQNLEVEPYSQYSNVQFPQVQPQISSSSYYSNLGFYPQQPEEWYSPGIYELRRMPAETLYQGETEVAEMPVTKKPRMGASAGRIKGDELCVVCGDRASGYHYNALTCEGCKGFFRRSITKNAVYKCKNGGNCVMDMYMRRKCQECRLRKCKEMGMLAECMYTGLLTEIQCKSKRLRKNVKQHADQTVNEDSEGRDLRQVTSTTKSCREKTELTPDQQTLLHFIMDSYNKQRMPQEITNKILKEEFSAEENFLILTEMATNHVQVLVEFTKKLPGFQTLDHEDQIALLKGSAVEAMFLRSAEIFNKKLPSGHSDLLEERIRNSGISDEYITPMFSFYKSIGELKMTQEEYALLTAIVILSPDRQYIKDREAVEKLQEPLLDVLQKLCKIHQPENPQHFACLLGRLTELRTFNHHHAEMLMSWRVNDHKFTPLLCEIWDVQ
Compound,Potency [1],Potency [2],outcome [3],Potency [4],outcome [5],Potency [6],outcome [7],outcome [8],Potency [9],outcome [10],Potency [11],Potency [12],Potency [13],outcome [14],outcome [15],Potency [16],outcome [17],Potency [18],Potency [19],outcome [20]
N=C(N)c1ccc(OCCCOc2ccc(C(=N)N)cc2)cc1,inactive,inactive,inactive,inactive,inactive,inactive,inactive,inactive,inactive,inactive,inactive,inactive,inactive,inactive,inactive,,,,,
COC(=O)[C@@H](N)Cc1ccc(O)c(O)c1,26.6 µM (active),26.6 µM (active),inactive,,inactive,inactive,inactive,inactive,,,inactive,,inactive,,,,,,,
O=C(CCCN1CCC(O)(c2cccc(C(F)(F)F)c2)CC1)c1ccc(F)cc1,inactive,inactive,,,inactive,inactive,inactive,inactive,,inactive,,,inactive,inactive,inactive,inactive,inactive,,,
COC(=O)c1ccc(C)cc1C1=NC(C)(C(C)C)C(=O)N1 (centres undefined),inactive,inactive,inactive,,inactive,inactive,inactive,inactive,inactive,inactive,inactive,inactive,inactive,inactive,,inactive,,,,
O=C1CCCCCCCCCCCN1,inactive,inactive,,,inactive,inactive,inactive,inactive,,inactive,inactive,inactive,inactive,inactive,inactive,inactive,,inactive,,
CC(=O)OC/C=C(\C)CC/C=C(\C)CCC=C(C)C,inactive,,inactive,inactive,inactive,inactive,,,inactive,,inactive,inactive,inactive,inactive,,inactive,,inactive,,
NC(=O)Nc1ccccc1,inactive,inactive,,,,inactive,inactive,inactive,inactive,inactive,inactive,inactive,inactive,inactive,,,,inactive,,
NC(=O)c1ccc(N)cc1,inactive,,inactive,inactive,inactive,inactive,inactive,inactive,,,,inactive,inactive,inactive,inactive,,inactive,inactive,inactive,
O=C(O)CCCc1ccccc1,inactive,inactive,,,inactive,inactive,inactive,inactive,,,inactive,,inactive,inactive,inactive,,,inactive,,
NS(=O)(=O)c1cc(C(=O)O)cc(N2CCCC2)c1Oc1ccccc1,inactive,inactive,,,inactive,inactive,inactive,inactive,,,inactive,inactive,inactive,inactive,inactive,,,inactive,,
CCN(Cc1ccncc1)C(=O)C(CO)c1ccccc1 (centres undefined),inactive,inactive,,,inactive,inactive,inactive,,inactive,,inactive,inactive,inactive,inactive,inactive,,,inactive,,
CC(=O)Nc1c(I)cc(I)c(C(=O)O)c1I,inactive,inactive,,,inactive,,,inactive,inactive,inactive,inactive,inactive,inactive,inactive,inactive,,,inactive,,
NC(=O)COCCN1CCN(C(c2ccccc2)c2ccc(Cl)cc2)CC1 (centres undefined),inactive,inactive,inactive,inactive,inactive,inactive,,inactive,inactive,inactive,,inactive,inactive,,inactive,,,,inactive,
CN1CC(=O)NC1=N,inactive,inactive,,,inactive,,inactive,inactive,inactive,,inactive,inactive,inactive,inactive,inactive,,inactive,inactive,,
Cc1cc(O)cc2c1O[C@](C)(CCC[C@H](C)CCC[C@H](C)CCCC(C)C)CC2,inactive,,inactive,,inactive,inactive,,inactive,,,,inactive,inactive,inactive,inactive,,inactive,inactive,inactive,inactive
COCCCOCCCOC,inactive,inactive,,,inactive,inactive,,inactive,,inactive,inactive,inactive,inactive,inactive,inactive,inactive,inactive,inactive,,inactive
CN(C(=O)c1c(O)c2ccccc2n(C)c1=O)c1ccccc1,inactive,,inactive,,inactive,inactive,inactive,inactive,inactive,inactive,inactive,inactive,inactive,inactive,inactive,inactive,,inactive,inactive,
CCOC(=O)Nc1ccc(NCc2ccc(F)cc2)nc1N,inactive,,inactive,inactive,inactive,inactive,inactive,inactive,,,inactive,inactive,inactive,inactive,,,,inactive,inactive,
N[C@H]1CN(c2c(F)cc3c(=O)c(C(=O)O)cn(C4C[C@H]4F)c3c2Cl)CC12CC2 (some centres undefined),inactive,inactive,,,inactive,inactive,inactive,inactive,inactive,,inactive,inactive,inactive,inactive,,,,inactive,,
